Laboratory results from PubChem BioAssay AID743446 (Broad Institute, 2014).
Entries with a potency or affinity are not part of this list. Unmarked numbers belong to inactive results. How the calls were made is not given here.

Test: HEK293 cell cytotoxicity, dose response, cytotoxicity control, plate reader, cherry-picked samples (AID 743446)
Conditions: hits give low values; at 26 µM unless noted

## C[C@H](CO)N1C[C@H](C)[C@H](CN(C)C(=O)Nc2cccc3ccccc23)OCCCC[C@H](C)Oc2ccc(NC(=O)c3ccccc3)cc2C1=O
  max activity: 31.2% [at 12 µM]

## O=C(O)c1ccc(-c2noc(-c3ccccc3Cl)n2)cc1
  max activity: -20.2% [at 6 µM]

## Cn1nnnc1SCC(=O)N1CCN(C(=O)c2ccco2)CC1
  max activity: -12.8% [at 0.05 µM]

## Cc1ccc(NC(=O)c2ncn(CC(=O)NCc3ccc4[nH]ccc4c3)n2)cc1C
  max activity: 8.88%

## C[C@H]1CCCCO[C@@H](CN(C)C(=O)Nc2ccc(F)cc2)[C@@H](C)CN([C@@H](C)CO)C(=O)c2cc(NC(=O)C3CCCCC3)ccc2O1
  max activity: -14.5% [at 6 µM]

## COc1ccc(CCNC(=O)C2CCN(S(=O)(=O)c3ccc(Cl)cc3)CC2)cc1OC
  max activity: -15% [at 0.05 µM]

## CC(C)c1nnc(NC(=O)c2ccc3c(c2)OCO3)s1
  max activity: 30.9% [at 0.38 µM]

## CCc1nnc(NC(=O)CSc2nnc3ncccn23)s1
  max activity: 33.7%

## O=C(Cc1ccncc1)NCC[C@H]1CC[C@H](NC(=O)C2CCCC2)[C@H](CO)O1
  max activity: 13.9% [at 0.1 µM]

## O=C(O)c1c2c(nc3ccccc13)/C(=C/c1ccc(O)cc1)CC2
  max activity: 22.6%

## O=C(O)c1cccc(Nc2ccnc(Nc3cccc(C(=O)O)c3)n2)c1
  max activity: -12.2% [at 0.05 µM]

## C[C@H]1CCCCO[C@@H](CN(C)C(=O)Nc2ccccc2)[C@@H](C)CN([C@@H](C)CO)C(=O)c2cc(NC(=O)NC3CCCCC3)ccc2O1
  max activity: 12.4% [at 0.05 µM]

## CC(C)NC(=O)Nc1ccc2c(c1)C(=O)N([C@H](C)CO)C[C@@H](C)[C@H](CN(C)S(C)(=O)=O)OCCCC[C@H](C)O2
  max activity: 43.1%

## COc1ccccc1CNS(=O)(=O)c1ccc(N2CCCC2)cc1Br
  max activity: -9.37%

## CCC(=O)Nc1cc2nn(-c3ccc(OC)cc3)nc2cc1C
  max activity: 0% [setting not given]

## O=C(CN1C(=O)c2ccccc2S1(=O)=O)Nc1ncc(Cl)cc1Cl
  max activity: -12.9% [at 1.6 µM]

## COc1ccc(-c2cc3nc(CCl)[nH]c(=O)c3s2)cc1
  max activity: -60.9%

## O=C(C[C@H]1CC[C@H](NS(=O)(=O)c2cccc(F)c2)[C@@H](CO)O1)N1CCCCC1
  max activity: 20.1% [at 0.05 µM]

## C[C@H](CO)N1C[C@H](C)[C@H](CN(C)C(=O)Nc2cccc3ccccc23)OCCCC[C@H](C)Oc2ccc(NC(=O)NC3CCCCC3)cc2C1=O
  max activity: 68.9%

## Cc1ccc(NC(=O)c2ccc3c(c2)OCCO3)cc1C
  max activity: 32.4% [at 0.38 µM]

## COC(=O)c1ccc(Nc2cc(C)nc3ccc(C)cc23)cc1
  max activity: -31.7% [at 12 µM]

## CCC(=O)N(C)C[C@H]1Oc2cc(C#CCC(C)C)ccc2S(=O)(=O)N([C@H](C)CO)C[C@@H]1C
  max activity: 21.8% [at 0.05 µM]

## COc1cc(NC(=O)c2cccs2)c(C(=O)OCC(=O)c2cc(C)n(-c3ccccc3)c2C)cc1OC
  max activity: 17.2%

## O=C(CCc1nnc(CCCCc2ccccc2)o1)N1CCCC(O)C1 (centres undefined)
  max activity: -17.7% [at 0.1 µM]

## O=C(CN1C(=O)c2ccccc2S1(=O)=O)c1ccccc1Cl
  max activity: 32.4%

## CCc1nnc2cccc(Cl)n12
  max activity: -9.24% [at 1.6 µM]

## O=C(C[C@@H]1C[C@H]2c3cc(NC(=O)c4ccc5c(c4)OCO5)ccc3O[C@H]2[C@@H](CO)O1)NCc1ccc(Oc2ccccc2)cc1
  max activity: -15.7% [at 0.05 µM]

## CNCc1ccccc1Sc1ccc(O)c(O)c1
  max activity: -16.4%

## C[C@H](CO)N1C[C@H](C)[C@@H](CN(C)CC2CCOCC2)Oc2ncc(Br)cc2C1=O
  max activity: 4.11%

## Cc1ccc2nc(CSc3nc(C)ccc3C#N)[nH]c2c1
  max activity: -29.6% [at 1.6 µM]

## Cc1noc(C)c1S(=O)(=O)Nc1ccc2c(c1)C(=O)N([C@H](C)CO)C[C@H](C)[C@H](CN(C)C(=O)Nc1ccc(F)cc1)OCCCC[C@@H](C)O2
  max activity: 16.1% [at 0.1 µM]

## COc1ccc2c3c([nH]c2c1)[C@H](CO)N(C(C)=O)CC31CCN(C(=O)CN2CCOCC2)CC1
  max activity: 11.8% [at 0.38 µM]

## Cc1cccn2c(CNCC3(c4ccccc4)CCCC3)c(C(=O)N3CCOCC3)nc12
  max activity: 13.8% [at 3 µM]

## COCCn1c(C)cc(C(=O)CSc2nnnn2C2CCCC2)c1C
  max activity: 21%

## C[C@@H]1CN([C@H](C)CO)C(=O)c2cc(C#CCN(C)C)cnc2O[C@@H]1CN(C)C(=O)CN1CCOCC1
  max activity: 12.9% [at 0.195 µM]

## COc1ccc2nc(NC(=O)c3ccccc3F)sc2c1
  max activity: 34.9% [at 3 µM]

## Cc1ccc(-c2cc(C(=O)N(C)Cc3cnn(C)c3C)c3cc(Br)ccc3n2)cc1
  max activity: -9.48%

## O=C(NCc1ccc(F)cc1)c1cc(C2CCCCN2S(=O)(=O)c2cccs2)on1 (centres undefined)
  max activity: 15.1% [at 0.38 µM]

## CCCOc1ccc(F)cc1-c1cc(C(=O)Nc2cc(OC)c(OC)c(OC)c2)[nH]n1
  max activity: 9.95% [at 3 µM]
